Experimental data published in PubChem BioAssay AID738 (SRMLSC, 2007).
In all, about 98,000 compounds went through this assay and about 4,900 (5%) were called active. Rule as the data show it: active = inhibition above about 30%; inactive = the rest. Many of the other results were omitted from the sample, so actives are more common in it than they were.

Assay: yeast control strain growth suppression – counter-screen for post-Golgi transport modulator project, primary screen (AID 738)
Details: efflux-deficient yeast background strain, growth absorbance A615, 16 h; at 10 µM; active compounds read high

| SMILES | inhibition |
| --- | --- |
| Cc1cc(C)cc(NC(=O)N2CCC(NC(=O)c3ccc(F)cc3)CC2)c1 | 37.4% (active) |
| COC(=O)C(NC(=O)c1ccc(OC)cc1)(Nc1ncc(S(=O)(=O)c2ccc([N+](=O)[O-])cc2)s1)C(F)(F)F (centres undefined) | 6.12% (inactive) |
| Cc1ccc(S(=O)(=O)NCC(=O)N2CCN(c3ccccn3)CC2)cc1 | 2.13% (inactive) |
| Cc1cccc(NC(=S)Nc2ccc(Br)cc2)c1 | 0.28% (inactive) |
| O=C(NCc1ccc2c(c1)OCO2)C12CC3CC(CC(C3)C1)C2 | 9.12% (inactive) |
| COC(=O)c1cc(OC)ccc1-c1ccc(OC)cc1 | 18.8% (inactive) |
| CC(C)C(=O)OCC(=O)Nc1ccc2c(c1)CCC2 | 3.52% (inactive) |
| CCN(CC)c1ccc(/C=N/Nc2nc(C)cc(=O)[nH]2)cc1 | -2.13% (inactive) |
| CN=C1S/C(=C\c2ccc(Sc3ccc(Cl)cc3)o2)C(=O)N1C | -6.09% (inactive) |
| Cc1ccc(CNC(=O)COc2ccc(S(=O)(=O)NC(C)C)cc2)cc1 | 36.6% (active) |
| Cc1ccc(NC(=O)N2CCC(C(=O)NCc3ccc(F)cc3)CC2)cc1 | 1.66% (inactive) |
| CC1(C)CCCC2=C1CC1C(=O)N(c3ccccc3)C(=O)C1C2 (centres undefined) | 18.5% (inactive) |
| O=C(CSCc1ccccc1Cl)NNC(=O)c1ccccc1 | 3.42% (inactive) |
| O=C(O)/C=C/C(=O)Nc1ccc(F)cc1F | 11.5% (inactive) |
| CC1CCN(CC(=O)c2c[nH]c3ccccc23)CC1 | 6.25% (inactive) |
| OC(COc1ccc2c(c1)CCC2)CN1CCN(c2cccc(Cl)c2)CC1 (centres undefined) | 82.4% (active) |
| Cc1cccc(C)c1NC(=O)CCS(=O)(=O)c1cccc2nsnc12 | 9.17% (inactive) |
| COc1ccc(COC(=O)c2n[nH]c3ccccc23)cc1F | 37.5% (active) |
| O=C(NC(Nc1nc2ccc([N+](=O)[O-])cc2s1)(C(F)(F)F)C(F)(F)F)c1ccccc1 | 89.5% (active) |
| O=C(COc1ccc(Cl)cc1)NCCSc1ccccc1 | 25.3% (inactive) |

| SMILES | inhibition |
| --- | --- |
| Clc1ccc2c(c1)C1=C(C(c3ccncc3)O2)C(c2ccc(Br)cc2)n2ncnc2N1 (centres undefined) | 44.5% (active) |
| O=C(COc1ccc(/C=N/NS(=O)(=O)c2ccccc2)cc1)NCCc1ccccc1 | 5.69% (inactive) |
| O=C(O)C1C2C=CC(C2)C1C(=O)N1CCN(CCO)CC1 (centres undefined) | 7.62% (inactive) |
| Cc1nc(Nc2ccc3c(c2)OCCO3)c2nnn(Cc3ccccc3Cl)c2n1 | 57.3% (active) |
| Cc1c(-c2ccccc2)nc(N)c(C#N)c1-c1cccs1 | 15% (inactive) |
| CCOc1cccc(SCc2noc(C(=O)NC(C)C)c2C(=O)O)c1 | -0.31% (inactive) |
| Cc1cc(C)c(NC(=O)CS(=O)CC(=O)Nc2cccnc2)c(C)c1 (centres undefined) | -5.42% (inactive) |
| Cc1nc(SCC(=O)N2CC(=O)Nc3ccccc32)c2c(C)c(C)sc2n1 | 2.3% (inactive) |
| Cc1ccc(C(=O)N/C(=C/C=C/c2ccccc2)C(=O)NCc2ccco2)cc1 | -1.68% (inactive) |
| COc1ccc(CCN(C(=O)COc2ccccc2)c2nc(-c3ccccc3)cs2)cc1OC | 4.48% (inactive) |
| O=C(c1ccco1)N1CCN(C(=O)C2c3ccccc3Oc3ccccc32)CC1 | 0.85% (inactive) |
| N#Cc1nc(COc2ccc(-c3ccccc3)cc2)oc1NCc1cccnc1 | 94.2% (active) |
| O=C(NCC1CCC(C(=O)O)CC1)OCc1ccccc1 (centres undefined) | 8.23% (inactive) |
| c1ccc(-c2cn3cccnc3n2)cc1 | 10% (inactive) |
| O=C(NC1CCN(Cc2ccccc2)CC1)c1ccccc1F | 6.56% (inactive) |
| CC(C)c1ccc(N2CCN(C(=O)c3ccccc3NC(=O)/C=C(\C(=O)O)c3ccccc3)CC2)cc1 | 11.3% (inactive) |
| CC(C)CC(=O)N1CCC(O)(CS(=O)(=O)Cc2ccccc2)CC1 | 12.7% (inactive) |
| CS(=O)(=O)N(CC(O)Cn1c2ccccc2c2ccccc21)c1cccc2ccccc12 (centres undefined) | 46.2% (active) |
| O=c1cc(Cn2nnc(-c3ccc(Cl)cc3)n2)nc2sccn12 | 11.5% (inactive) |
| COCCCNCC(=O)Nc1sc(C)c(C)c1C(=O)OC | 5.81% (inactive) |

| SMILES | inhibition |
| --- | --- |
| COc1cc(OC)cc(C(=O)NC2CCN(C(=O)N3c4ccccc4Sc4ccccc43)CC2)c1 | 4.32% (inactive) |
| Cc1[nH]n(-c2ccccc2)c(=O)c1CCOC(=O)c1ccc(C(F)(F)F)cc1 | 33.5% (active) |
| CC1(C)CC(=O)C2=C(C1)N=C1SCCC(=O)N1C2c1ccc(C(F)(F)F)cc1 (centres undefined) | 10.4% (inactive) |
| COc1ccc(-c2nnc(SCC(=O)NC3CCCCC3)o2)cc1OC | -2.95% (inactive) |
| COc1ccc(C2CC(c3ccc(C)cc3)Nc3ncnn32)cc1 (centres undefined) | 0.32% (inactive) |
| c1cnc(Nc2nc(-c3ccc4ccccc4c3)cs2)nc1 | 2.57% (inactive) |
| CCOC(=O)N1CCN(C(=O)c2cc3c(-c4ccc(Cl)cc4)nn(C)c3s2)CC1 | 22.3% (inactive) |
| O=C(Cn1cncn1)N/N=C/c1c2ccccc2cc2ccccc12 | -2.2% (inactive) |
| Cc1cccc(NC(=O)CSc2nnc(NC(=O)CN3CCOCC3)s2)c1 | -6.56% (inactive) |
| CCCc1nc2ccccc2c(C(=O)OCC(=O)c2ccc3c(c2)NC(=O)CO3)c1CC | 2.23% (inactive) |
| COCCn1nnnc1C(c1ccccc1Cl)N1CCN(c2ccccc2OC)CC1 (centres undefined) | 3.75% (inactive) |
| CCN(CC)C(=O)CSc1nnc(CNc2ccc(F)cc2)n1Cc1ccco1 | 7.51% (inactive) |
| O=C(Nc1ccc2sc3ccccc3c(=O)c2c1)c1ccccc1Cl | -1.51% (inactive) |
| O=C1CN(c2nc(-c3ccccc3)c3cc(Br)ccc3n2)c2ccccc2N1 | 6.52% (inactive) |
| O=C(c1ccccc1)c1cc(-c2ccccn2)c(N2CCOCC2)s1 | 18% (inactive) |
| CCCCCn1c(SCCC(C)C)nc2c1c(=O)[nH]c(=O)n2C | 35.5% (active) |
| COc1ccc(OCC(=O)NNC(=O)c2ccc(-c3ccccc3)cc2)cc1 | -1.92% (inactive) |
| CCCCC(=O)Nc1nc(C)c(-c2csc(Nc3ccc(Cl)cc3)n2)s1 | 1.53% (inactive) |
| O=C(COC(=O)CCC(=O)c1cccs1)NCc1ccco1 | 34.5% (active) |
